These results are taken from the supplement of paper PMC3334620.

The full ranking holds about 33,000 sequences; the median of “E-score (-0.5 to 0.5)” is about -0.016, and the highest 2% start at about 0.32. The sample as a whole holds a higher share of the highest values than the screen did.

In this test the target is T1, Stp1 (UniProt B3LFK1).
T1 sequence: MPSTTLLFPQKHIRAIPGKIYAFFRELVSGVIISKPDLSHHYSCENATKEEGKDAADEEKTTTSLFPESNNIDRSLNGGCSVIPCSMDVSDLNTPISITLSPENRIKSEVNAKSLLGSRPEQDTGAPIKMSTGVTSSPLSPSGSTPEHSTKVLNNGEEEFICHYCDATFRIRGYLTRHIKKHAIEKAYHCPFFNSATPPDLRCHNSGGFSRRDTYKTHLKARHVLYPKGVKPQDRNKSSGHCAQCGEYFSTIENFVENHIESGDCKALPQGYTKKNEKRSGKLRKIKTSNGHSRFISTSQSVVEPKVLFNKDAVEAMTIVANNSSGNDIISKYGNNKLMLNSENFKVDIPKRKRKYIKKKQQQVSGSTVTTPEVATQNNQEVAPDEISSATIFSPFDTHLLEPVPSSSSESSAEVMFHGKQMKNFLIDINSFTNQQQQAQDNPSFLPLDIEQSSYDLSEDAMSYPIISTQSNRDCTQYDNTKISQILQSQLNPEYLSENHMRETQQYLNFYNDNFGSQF
Kind of test: PBM E-score (8-mer binding enrichment) (E-score (-0.5 to 0.5)); higher = stronger / more preferred TF binding. To be noted: protein concentration: 200 nM; construct: GST-full length. As to the method: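 Universal 'all 10-mer' protein binding microarrays (Agilent AMADID 015681) probed with GST-tagged S. cerevisiae TFs (full-length or DBD) made by in vitro transcription/translation (PURExpress), about 100-200 nM. Bound TF was detected with fluorescent anti-GST. Each ungapped 8-mer (which stands for itself and its reverse complement) is scored by the PBM enrichment score (E-score), a modified Wilcoxon-Mann-Whitney statistic from -0.5 to +0.5, computed with the Universal PBM Analysis Suite. Scale: above 0.35 generally sequence-specific binding.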
Turning to ACCGTATA, the “PBM E-score” value is -0.0953.

As for ATGCAGGA, the “PBM E-score” value came to -0.258. With AGCGCCTG the figure was -0.0292; with CGAGAAAG, -0.0578; with TATTGCGA, 0.165.

Turning to ACCCTGAG, the “PBM E-score” value was -0.216. Take AGTTTATA: the “PBM E-score” value is 0.153.

As for AGTGCAGG, the “PBM E-score” value came to -0.0709. For GAAAAGCC, the “PBM E-score” value came to 0.0718. On to AATCGCTC, for which the “PBM E-score” value was -0.292. With AAGGCATC the figure was 0.292; with CCCGTATA, 0.12. With CACCATTC the figure was 0.0105; with ACGTATGC, 0.00677. With AGCAATTA the figure was 0.0484. In the case of ACGTACGG, the “PBM E-score” value is 0.292. With ACGGCTTC the figure was 0.417. With CAACGGCC the figure was 0.173. As for ATGCCTTG, the figure is 0.274.

As for CTCGCCGA, the “PBM E-score” value was determined as -0.0672. With AACACCCG the figure was 0.151; with GCCGCGCC, 0.46. As for GCAAGGCA, the figure is 0.38. As for CTCAGGTC, the figure is -0.196; as for TCAAAGAA, -0.0561; as for TAAATCAA, 0.0833.

Take ATGTGCCC: the “PBM E-score” value was determined as 0.0678.

With GAAGAGGA, the “PBM E-score” value was -0.286. With CCCAATCA the figure was -0.0533. With CATATGGG the figure was -0.035; with CAAGGCAC, 0.356; with ACCGTCCC, -0.184. With CAGCTACG the figure was -0.14.

Regarding GGGCAGCA, the “PBM E-score” value was -0.122. With GAAACGAC the figure was 0.0801; with CAGTAGAG, -0.155; with CTTCTAGC, -0.0527. With TACTGTGA the figure was -0.14; with GCCGAGGC, 0.357. With ACTCTGAG the figure was -0.046; with GACGCCGC, 0.453.

Consider CGGCGAGA, for which the “PBM E-score” value turned out to be 0.325. Consider CAAGCGCC, for which the “PBM E-score” value amounted to 0.219.

Take AGAGTACA: the “PBM E-score” value is 0.04. As for CTAAGTAG, the figure is 0.0172; as for AGCGTGCC, 0.126. As for CAACCATG, the figure is -0.0314. As for CGGCTCAA, the figure is 0.351; as for CCGGCAAC, 0.0817; as for ACGGCAGA, 0.367.

As to GAATGCCA, the “PBM E-score” value was found to be 0.134. With TCGGCGCA the figure was 0.243. With AGCGAGGC, the “PBM E-score” value was 0.197.

Consider GCGCATCC, for which the “PBM E-score” value is 0.0373. With ACGCCCTA the figure was 0.127; with GAAACGGC, 0.462; with AAGCGGCT, 0.354. With AAGACGCT the figure was -0.13; with GATCCATA, 0.134; with GGTGCGAC, -0.0804. With GATAAGGC the figure was 0.216. In the case of ACGCGGAT, the “PBM E-score” value was 0.236. With ATGTTTCG the figure was 0.147; with CAGCTTGA, -0.0612; with CAGGAGCC, -0.0638. Consider CGAGCTAG, for which the “PBM E-score” value is -0.0273. Regarding ACGCGCCC, the “PBM E-score” value amounted to 0.289. With AAAAGGCC the figure was 0.174. With ACGCGCCT the figure was 0.34.

As to CGCGCTGA, the “PBM E-score” value is -0.0138. As for CACTGCCA, the figure is 0.0847. As for GAAGCCGA, the figure is -0.0348. With CGATTAGA the figure was 0.083; with CCATTGCC, 0.0367; with CCGAGGCG, 0.333.

With CCTTTTGC, the “PBM E-score” value amounted to 0.214. As for AGCGCGAA, the “PBM E-score” value amounted to 0.0676. Take CAAGGCGA: the “PBM E-score” value turned out to be 0.194. As for ACCACGGC, the figure is 0.327.

For the sequence CCCGCCGA, the “PBM E-score” value is -0.0885. As for AAAGTATC, the figure is 0.118; as for GAGGGTAC, -0.22; as for CCCGTAGC, -0.24. As for CCCCGTCA, the figure is -0.177; as for AGGCCGCC, -0.0139; as for ACCACTTC, -0.242. With ATTAGATA the figure was 0.11; with ACCTGTAA, 0.00569; with ATAGCGCC, 0.357. Take CTCCCCTC: the “PBM E-score” value was -0.3. With CATACGGC the figure was 0.472; with ACTATCTG, -0.183. With ACGACCGT the figure was -0.11; with CCGTATCA, 0.327; with CGGCAACA, 0.368. As for AGCGGCCG, the “PBM E-score” value was found to be 0.285. As for AAACGGTC, the figure is 0.0651. As for AAGGCCGT, the figure is 0.358. For TGCCTCAA, the “PBM E-score” value was -0.019. As for GTAGATGA, the figure is 0.0463; as for AAGGATGC, -0.187; as for GAAGTGAC, -0.0146. As to ATGGCGAC, the “PBM E-score” value is 0.0528.

With CCGGTAGG, the “PBM E-score” value came to 0.0318. With ACGCGGCC the figure was 0.326; with CCCGGGCC, -0.151; with CAAGATCG, -0.123. With AGCCGTGC the figure was 0.465; with CCCGGCCG, -0.152.
